Bioassay records from PubChem BioAssay.
The list is not random: actives were taken first. Their share in the collection is about 2.4%.
Rango dissoc inh: inhibitors of RanGTP-induced Rango-importin beta complex dissociation; O95149+P62826; Biochemical FRET Rango-importin beta, RanGTP-induced dissociation; Potency, µM (titrated, usually from 46.1 µM), inactives show at the top dose activity change, negative = inhibition; actives 0.071% (n = 340,000); AID 540253; calls by dose curve; note: % of control where 0% means no effect; nearly all actives have a fitted effect of over 45% in size
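Recombinant Rango FRET biosensor (EYFP–snurportin 1 IBB–cerulean CFP10) at 0.1 uM premixed with 0.25 uM importin beta in PBS, 1 mM DTT, 0.02% Tween-20, 0.1% BSA. Compound added 5 min; RanGTP-RCC1 (0.6 uM Ran, 2 mM GTP, 0.2 uM RCC1) then triggers release, read at 45 min.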
Tb PFK block: T. brucei PFK enzyme inhibition | O15648 | T. brucei PFK, ADP-Glo luminescence | Potency, µM (titrated, usually from 57.5 µM), for inactives: at the highest dose activity, negative = inhibition, usual class: inhibitors | actives 0.17% (n = 330,000) | AID 485367;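 note: 0% = uninhibited 1x PFK enzyme wells and -100% = no-enzyme wells; nearly all actives have a fitted effect of over 60% in size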
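ADP-Glo luminescence quantified ADP after 45 min at room temperature, with 1.25 nM T. brucei PFK, 0.1 mM ATP and 0.5 mM fructose-6-phosphate in pH 8.0 TEA buffer. qHTS titrations up to 57 µM; curves classified by quality.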
ELG1 DNA repair: inhibitors of ELG1-dependent DNA repair in HEK293T cells; HEK293T ELG1-luciferase reporter, luminescence, 16 h; DNA damage induced by 5-fluorouridine; Potency, µM (doses to about 46.1 µM), for inactives: at the highest dose activity change, negative = inhibition, usual class: inhibitors; actives 2.3% (n = 330,000); AID 504467; note: % is set by controls: 0 for no effect and ±100 for the full control effect; nearly all actives have a fitted effect of over 55% in size
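DMSO vehicle served as the neutral condition. Each well held 2,000 cells given 5-fluorouridine plus compound; after 16 hr at 37 °C/5% CO2, ONE-Glo was added and luciferase measured 30 min later.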
PKM2 act: increases activity of human pyruvate kinase M2; Potency, µM (titrated, usually from 57.5 µM), inactives show at the top dose activation, hits mostly activators; actives 0.34% (n = 260,000); AID 1631; purified PKM2, Kinase-Glo ATP luminescence, activation; response scale: 0% is enzyme alone, no compound; P14618; note: % is set by controls: 0 for no effect and ±100 for the full control effect; nearly all actives have a fitted effect of over 55% in size
Target sequence (P14618 whole entry, looked up): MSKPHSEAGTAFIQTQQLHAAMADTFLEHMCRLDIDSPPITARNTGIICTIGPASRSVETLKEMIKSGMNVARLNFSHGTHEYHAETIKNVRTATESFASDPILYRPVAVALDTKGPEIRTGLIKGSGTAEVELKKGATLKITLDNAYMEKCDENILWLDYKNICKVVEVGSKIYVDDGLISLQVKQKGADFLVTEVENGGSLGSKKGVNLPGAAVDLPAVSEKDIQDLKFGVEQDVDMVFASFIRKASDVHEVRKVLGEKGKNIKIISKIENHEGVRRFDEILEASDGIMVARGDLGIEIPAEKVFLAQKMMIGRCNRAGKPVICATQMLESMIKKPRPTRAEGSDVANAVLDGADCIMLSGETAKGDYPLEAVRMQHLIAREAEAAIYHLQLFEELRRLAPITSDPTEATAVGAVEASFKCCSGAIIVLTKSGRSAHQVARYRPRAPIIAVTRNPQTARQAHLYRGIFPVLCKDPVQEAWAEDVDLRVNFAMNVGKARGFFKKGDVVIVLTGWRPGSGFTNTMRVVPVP
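Purified hPK-M2 (>95% pure) converted ADP (0.1 mM final) to ATP with 0.5 mM PEP in 50 mM imidazole pH7.2, KCl, MgCl2, Tween 20, BSA; 1 h at room temperature. ATP detected by Kinase-Glo luminescence.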
Rango complex inh: Rango-importin beta binding inhibition; Q14974; Rango CFP/YFP FRET sensor + importin beta, 45 min; Potency, µM (titrated, usually from 92.2 µM), without a hit: at the highest dose inhibition of complex formation; actives 0.031% (n = 340,000); AID 540263; calls by dose curve;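 note: 0% = DMSO wells and 100% = buffer wells lacking importin beta; nearly all actives have a fitted effect of over 15% in size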
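Inhibition scored from the CFP 486 nm/YFP 530 nm FRET ratio 45 min after adding 0.125 microM importin beta to 50 nM Rango biosensor preincubated 5 min with compound (room temperature, PBS with DTT, Tween-20, BSA). No-importin wells as positive control.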
Tb PGK inh: T. brucei PGK inhibition; P07378; PGK/GAPDH coupled, Kinase-Glo luminescence, 60 min; Potency, µM (series often up to 57.5 µM), for the others: at the highest dose activity change, negative = inhibition, hits mostly inhibitors; actives 0.043% (n = 380,000); note: % is set by controls: 0 for no effect and ±100 for the full control effect; nearly all actives have a fitted effect of over 60% in size
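Recombinant glycosomal PGK reaction used 1,3-bisphosphoglycerate generated in-well by GAPDH (100nM final) in 100mM TEA pH 7.6, 5mM MgCl2, 0.01% Tween-20. After 60 minutes at room temperature, ATP was read by Kinase-Glo Plus luminescence end-point.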
* marks the source's active call; other numbers are inactive results. Unless noted, calls come from the whole dose curve; as a rule, active = well fitted curve in the direction sought with a large enough effect; inconclusive = small, poorly fitted or top-dose-only effect, or another doubt; inactive = no such curve, though single readings can be large; an effect the other way counts as inactive or inconclusive. Potency is the fitted concentration of half-maximal effect.

`COc1ccccc1C1=CC(=O)C[C@H](c2ccc3c(c2)OCO3)C1` gave Rango dissoc inh 1%, Tb PFK block 0%, ELG1 DNA repair 0%, Rango complex inh -1% and Tb PGK inh -8%.
`CC(=O)Nc1cccc(Nc2nc(-c3ccccc3F)nc3ccccc23)c1` gave Rango dissoc inh 10%, Tb PFK block -6%, ELG1 DNA repair 15µM*, PKM2 act 2%, Rango complex inh 3% and Tb PGK inh -8%.
Screening CN(C)c1ccc(Nc2ncnc3ccc(Br)cc23)cc1 returned Rango dissoc inh -15%, Tb PFK block 4%, ELG1 DNA repair 8.2µM*, PKM2 act 27%, Rango complex inh -2% and Tb PGK inh -3%.
CCCSCCCNC(=O)c1ccc2c(c1)nc1n2CCCCC1 was read as Tb PGK inh -5%.
For CCN(c1ccccc1)S(=O)(=O)c1ccc(OC)c(NC(=O)CCc2nc3ccccc3c(=O)[nH]2)c1 the results were Rango dissoc inh 11%, Tb PFK block -1%, ELG1 DNA repair inconclusive, Rango complex inh 2% and Tb PGK inh -2%.
For O=c1c2ccccc2c(C=Nc2ccccc2O)c(O)n1-c1nccs1 the results were Rango dissoc inh inconclusive, Tb PFK block 12%, ELG1 DNA repair 16µM*, PKM2 act -5%, Rango complex inh inconclusive and Tb PGK inh -10%.
For CN(CC(=O)Nc1ccccc1Br)C(=O)CNC(=O)c1ccco1 the results were Rango dissoc inh 12%, Tb PFK block -8%, ELG1 DNA repair 10%, Rango complex inh -2% and Tb PGK inh -3%.
COC(=O)c1ccc(C2SCC(=O)N2Cc2ccccc2)cc1 (stereo not given) was read as Rango dissoc inh -22%, Tb PFK block 5%, ELG1 DNA repair inconclusive, Rango complex inh 2% and Tb PGK inh -4%.
`CCOC(=O)N1CCC(NS(=O)(=O)c2ccc(C)c(Cl)c2)CC1` gave Rango dissoc inh 6%, Tb PFK block -6%, ELG1 DNA repair 16µM*, PKM2 act 7%, Rango complex inh 1% and Tb PGK inh 7%.
For CCNC(=O)/C(C#N)=C/c1c(N2CCN(c3cccc(Cl)c3)CC2)nc2c(C)cccn2c1=O the results were Rango dissoc inh -11%, Tb PFK block 0%, ELG1 DNA repair -12%, Rango complex inh inconclusive and Tb PGK inh -5%.
`CCN(CC(=O)Nc1ccc(S(=O)(=O)N2CCCC2)cc1)CC(=O)Nc1ccccc1C(F)(F)F` gave Rango dissoc inh -4%, Tb PFK block 0%, ELG1 DNA repair inconclusive, Rango complex inh 3% and Tb PGK inh -2%.
Screening Cc1ccc(S(=O)(=O)N2CCOCC2)cc1C(=O)Nc1ccc(-c2cn3ccsc3n2)cc1 returned Rango dissoc inh 6%, Tb PFK block 7%, ELG1 DNA repair 18µM*, PKM2 act 12%, Rango complex inh -13% and Tb PGK inh 12%.
`CCOC(=O)Cc1csc(NC(=O)COc2ccccc2)n1` gave Rango dissoc inh -4%, Tb PFK block -1%, ELG1 DNA repair -1%, PKM2 act -1%, Rango complex inh -1% and Tb PGK inh -3%.
`CN(C)S(=O)(=O)c1cccc(-n2sc3ccccc3c2=O)c1` gave Rango dissoc inh 9%, Tb PFK block 13µM*, ELG1 DNA repair inconclusive, PKM2 act 2.8µM*, Rango complex inh 1% and Tb PGK inh -13%.
`CC(C)(C)CC(=O)Nc1ccc(-c2nnc3n2CCCCC3)cc1` gave Rango dissoc inh -16%, Tb PFK block -9%, ELG1 DNA repair -3%, Rango complex inh -3% and Tb PGK inh -6%.
For Cc1cccc(-c2nc(Nc3ccc(N4CCOCC4)cc3)c3ccccc3n2)c1 the results were Rango dissoc inh 8%, Tb PFK block -6%, ELG1 DNA repair 23µM*, PKM2 act 14%, Rango complex inh -3% and Tb PGK inh -9%.
`Cc1ccc(S(=O)(=O)N2CCN(Cc3cc(=O)n4ccccc4n3)CC2)cc1C` gave Rango dissoc inh -5%, Tb PFK block 3%, ELG1 DNA repair -5%, Rango complex inh 0% and Tb PGK inh -6%.
`O=C(c1ccc(-n2nc(C(F)(F)F)c3c2CCCC3)cc1)N1CCOCC1` gave Rango dissoc inh 9%, Tb PFK block 2%, ELG1 DNA repair 5.2µM*, PKM2 act 0%, Rango complex inh -2% and Tb PGK inh 5%.
For CC(C)Cc1nc2oc3c(NCc4cccnc4)ncnc3c2c2c1CCC2 the results were Rango dissoc inh -5%, Tb PFK block -2%, ELG1 DNA repair inconclusive, PKM2 act -4%, Rango complex inh 0% and Tb PGK inh 1%.
COc1ccc(-c2cc(C(F)(F)F)nc(SCC(=O)N3CCCCC3)n2)cc1OC was read as Tb PGK inh 9%.
`CC(C)C(=O)Nc1ccc(S(=O)(=O)N2CCC(c3nc4ccccc4[nH]3)CC2)cc1` gave Rango dissoc inh -19%, Tb PFK block -1%, ELG1 DNA repair 5.8µM*, Rango complex inh -3% and Tb PGK inh inactive.
`O=C1CNC(=O)/C1=C/c1ccc(O)cc1` gave Rango dissoc inh -14%, Tb PFK block 26%, ELG1 DNA repair 3%, PKM2 act -7%, Rango complex inh 2% and Tb PGK inh -2%.
Screening Cc1ccc(CN(c2ccc(C(=O)N3CCc4ccccc4C3)cc2)S(C)(=O)=O)cc1 returned Rango dissoc inh 1%, Tb PFK block -1%, ELG1 DNA repair 16µM*, PKM2 act -1%, Rango complex inh 4% and Tb PGK inh -1%.
`CC1(C)Cc2nc3nc(SCC(=O)NCc4ccccc4)n(-c4ccccc4)c(=O)c3cc2CO1` gave Tb PFK block -2%, ELG1 DNA repair inconclusive and PKM2 act -2%.
`COc1ccc(-c2c(C)nn3c(N4CCN(Cc5ccccc5)CC4)cc(C)nc23)cc1OC` gave Rango dissoc inh -3%, Tb PFK block -2%, ELG1 DNA repair 4.6µM*, PKM2 act -8%, Rango complex inh 7% and Tb PGK inh inactive.
For O=C(O)c1cc(S(=O)(=O)N2CCN(C(c3ccccc3)c3ccccc3)CC2)ccc1Cl the results were Rango dissoc inh -4%, Tb PFK block -7%, ELG1 DNA repair -4%, Rango complex inh -2% and Tb PGK inh -11%.
